PubChem BioAssay (NCI)
This is part of a sample that, as a whole, favours compounds with a hit. Of some 79,000 tested, about 15% had one in any assay. A number with no mark means an inactive call. Activity calls are given as the source filed them. No stated cut-off is given here; in the data, active means growth inhibition above about 70%; inactive means the rest.

Legend:
[1] = NCI Yeast Anticancer Drug Screen. Data for the rad50 strain (AID 155);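 further: 0% = growth of vehicle-only cultures of the same strain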; conditions: S. cerevisiae rad50 strain growth inhibition; at 50.0 µM; hits give high values
Procedure, shortened: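 Yeast carrying a defined DNA repair defect were exposed to test compounds, and growth was compared with vehicle-treated controls to give percent inhibition.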

[2] = NCI Yeast Anticancer Drug Screen. Data for the mec2-1 strain (AID 157); conditions: S. cerevisiae mec2-1 strain, at 50.0 µM, hits give high values
Procedure, shortened: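 Each compound was tested on mec2-1 yeast, a strain altered in DNA damage repair or cell cycle control. Growth inhibition is reported relative to vehicle.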

[3] = NCI Yeast Anticancer Drug Screen. Data for the sgs1 mgt1 strain (AID 161);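 further: 0% = growth of cultures given vehicle only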; conditions: S. cerevisiae sgs1 mgt1 strain, at 50.0 µM, hits give high values
Procedure, shortened: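 Mutant yeast exposed to compound; growth scored against vehicle-only wells.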

[4] = NCI Yeast Anticancer Drug Screen. Data for the cln2 rad14 strain (AID 165);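 further: 0% = growth equal to vehicle treated cultures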; conditions: S. cerevisiae cln2 rad14 strain, at 50.0 µM, hits give high values
Procedure, shortened: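 Test compounds were added to cln2 rad14 yeast cultures; inhibition of growth was then determined by comparison with vehicle treatment.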

[5] = NCI Yeast Anticancer Drug Screen. Data for the bub3 strain (AID 167); conditions: S. cerevisiae bub3 mutant strain, at 50.0 µM, hits give high values
Procedure, shortened: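 Compounds were applied to a genetically altered yeast strain carrying a cell-cycle control defect. Growth inhibition was scored against vehicle-treated controls.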

[6] = NCI Yeast Anticancer Drug Screen. Data for the mlh1 rad18 strain (AID 175); conditions: S. cerevisiae mlh1 rad18 strain growth inhibition; at 50.0 µM; hits give high values
Procedure, shortened: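 Inhibition values reflect reduced growth of mutant yeast versus vehicle-treated controls following compound exposure; the mutations affect DNA damage repair.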

SMILES	growth inhibition [1]	growth inhibition [2]	growth inhibition [3]	growth inhibition [4]	growth inhibition [5]	growth inhibition [6]
C=C(C)C(O)CC(C)C (stereo not given)	-8.6%	13.9%	-15.2%	7.65%	2.95%	0.2%
O=C(Nc1ccc([N+](=O)[O-])cc1)OC1CCS(=O)(=O)C1 (stereo not given)	-0.2%	6.15%	-3.65%	13.7%	8.6%	-1.65%
O=C(OCC1OC(OC(=O)c2ccc([N+](=O)[O-])cc2)CC(OC(=O)c2ccc([N+](=O)[O-])cc2)C1OC(=O)c1ccc([N+](=O)[O-])cc1)c1ccc([N+](=O)[O-])cc1 (stereo not given)	11.2%	15.2%	4.1%	-7.35%	-4.15%	36.5%
O=C(SCc1oc2ccccc2c1O)c1ccccc1	12.8%	13.7%	16.5%	-3.75%	-7.3%	13.3%
CC/C(=N/Nc1cn[nH]c(=O)c1Cl)c1ccccc1	4.6%	-0.6%	-0.5%	-35.6%	19%	-1.5%
NNC(=O)CSCC(=O)NN	-1.9%	-2.05%	-3.25%	-9.75%	1.2%	-5.35%
CC1=C(C(=O)Nc2ccc(Cl)c(C(=O)OC(C)C)c2)SCCO1	44.9%	7.35%	5.15%	4.05%	25.4%	0.45%
O=C1CS[C@@H]2C(=O)CCCC2C1 (stereo not given in full)	-16%	17.6%	-1.8%	-7.25%	-3.4%	-4.4%
COc1cc(Br)c(C2SCC(=O)N2c2nncs2)cc1OC (stereo not given)	1.55%	11.3%	7.9%	0.7%	-2.15%	26.6%
CCCNS(=O)(=O)c1nc2ccccc2s1	-26%	-15.2%	-5.6%	-22.1%	2.65%	-20.8%
Cc1c(COC(=O)NC(C)C)c(COC(=O)NC(C)C)c2n1CS(=O)(=O)C2	-16.2%	6.55%	-3.2%	7.3%	-5.7%	6.35%
CCOC(O)C(F)(F)F (stereo not given)	9.2%	-0.7%	10.6%	15.8%	0.45%	13.2%
CCOC(OCC)C(Cl)(Cl)CCl	6.25%	4.45%	-3.8%	-25.4%	-0.6%	-6.35%
Cc1c(N)cc2c(c1[N+](=O)[O-])C(C)(C)CC2(C)C	3.15%	-14.1%	1.6%	-5.2%	11.9%	-0.85%
c1ccc(-c2ccc(-c3ccccc3)c(-c3ccc4c(c3)CCC4)c2-c2ccccc2)cc1	14.1%	13.3%	7.25%	13.9%	-3.85%	21.8%
CN(C)CCCCC(C#N)(c1ccccc1)c1ccccc1	16.3%	18.8%	16.6%	12.7%	26.5%	38.5%
CCN(CC)CCC(=O)c1ccc(OC)cc1	7.95%	16.3%	2.45%	23.4%	7.55%	8.15%
COC(=O)C1OC(O[C@H]2CC[C@]3(C)[C@H]4CC=C5[C@@H]6CC(C)(C)CC[C@]6(C(=O)OC6OCC(O)C(O)C6OC6OC(C)C(OC7OCC(OC8OCC(O)C(O)C8O)C(O)C7O)C(O)C6O)[C@H](O)C[C@@]5(C)[C@]4(C)CC[C@H]3C2(C)C)C(O)C(O)C1O (stereo not given in full)	26.3%	17%	10.3%	11.9%	42.6%	32.2%
CC1(C)OC2C(COC(=O)c3ccc([N+](=O)[O-])cc3)OC(NC(=O)N(CCCl)N=O)C2O1 (stereo not given)	-34.4%	-21.2%	-20.9%	-11.2%	-36.5%	81.5% (active)
CCOc1ccc(N=Cc2c3ccccc3nc3ccccc23)cc1	-3.05%	14.5%	-3.25%	25.9%	6.25%	-9%

SMILES	growth inhibition [1]	growth inhibition [2]	growth inhibition [3]	growth inhibition [4]	growth inhibition [5]	growth inhibition [6]
c1ccc2c(c1)cnc1cc3c(cc12)ncc1ccccc13	8.05%	19.9%	9.3%	14.8%	-6.45%	28.8%
CCCOCN1COCN=C1NC#N	28.8%	12.3%	-4.7%	-0.05%	5.65%	5.75%
O=c1cc[nH]c(=S)[nH]1.[Pt]	12.1%	19.3%	5.55%	-19.4%	0.7%	28.6%
S=C1N=C(Cl)/C(=C\c2ccccc2)N1	-4.65%	-23.9%	3.45%	24.1%	11.5%	-14.4%
Nc1ccc2cc3ccccc3cc2c1	12.6%	-20.6%	1.95%	-18%	7.35%	25%
COc1ccc2c(=O)cc[nH]c2c1OC	-13.9%	-16.4%	-8.2%	-23.9%	9.1%	4.85%
CCOC(=O)N1C=NC23C(c4ccccc4)C(c4ccccc4)C12C(=O)N(C)C(=O)N3C (stereo not given)	-1.55%	-9.2%	0.7%	-26.8%	-8.35%	-30.9%
Nc1ccc(I)cc1	-10.8%	-4.05%	-34.6%	-20.8%	-23.2%	-22.1%
Cc1ccc(C(N)=Nc2ccccc2)cc1	0.65%	0%	-0.3%	-2.85%	3.3%	23.4%
C#CCN(Cc1ccc2nc(-c3ccccc3)c(N)nc2c1)c1cc(OC)c(OC)c(OC)c1	-0.75%	5.25%	31.8%	16.1%	14.7%	30.1%
CC(O)C(NC(=O)Nc1ncnc2nc[nH]c12)C(=O)O (stereo not given)	8.8%	4.3%	-2%	7.75%	-14.2%	16.9%
NC(=O)N/N=C1\CCc2ccccc2C1	12.8%	-12.3%	-25.8%	22.4%	-42.3%	-2.8%
COc1cc(NC(=O)Nc2cccc(C(C)=O)c2)c(OC)cc1Cl	-10.5%	11%	0.75%	-14.4%	6.35%	-9.15%
CCC1c2c(cc(=O)[nH]c2O)C(=O)N1C (stereo not given)	9.5%	-4.75%	3.95%	-9.15%	-0.8%	0.55%
CCOc1nc(SCC)nc2c1cnn2-c1ccccc1	-8.45%	-26.4%	-9.9%	-15.8%	-1.2%	-19.5%
COc1ccc(C(c2ccc(N(Cc3ccccc3)Cc3ccccc3)cc2NC(C)=O)c2ccc(N(Cc3ccccc3)Cc3ccccc3)cc2NC(C)=O)cc1OC	5.75%	-5.25%	-19.9%	-8.55%	-6.1%	26.7%
COc1cc(N(CCC#N)CCC#N)ccc1/C(N=Nc1ccccc1)=N/NC(=O)c1cc(Br)ccc1O	31.4%	37.1%	44.2%	3.3%	35.9%	21.4%
CC(=O)CC1=CC(C(C)(C)C)=CC(=O)C1=O	43.1%	26.1%	30.1%	49%	8.6%	49.5%
CC(=O)Nc1ccc(N=Nc2cccc(C)c2)cc1C	-1.6%	-1.6%	10.1%	-13.1%	2.4%	-7.2%
CNC(=O)OCc1nc(SC)n(Cc2ccccc2)c1COC(=O)NC	15.3%	5.9%	11.2%	-1.1%	-1.55%	18.5%
